High-throughput results: PubChem, Broad Institute
HIV Env fusion – inhibitors of HIV-1 Env-driven cell-cell fusion, primary screen, HeLa-JRFL effector, CEM21 target cells, luciferase | inhibition, % at 12.3 µM | 360,000 compounds, 1.1% hits;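 active = mean replicate inhibition score of at least 50 and every replicate individually at or above 50; inconclusive = only one of the two criteria met; inactive = mean below 50 and not all replicates reaching 50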
INS-1E GSIS act – GLuc luminescence reporter in INS-1E cells, primary screen for activators of glucose-dependent secretion of insulin. activation, % at 16.6 µM. INS-1E GLuc reporter insulin secretion, 2-3 h. 370,000 compounds, 0.61% hits;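 active = lowest replicate activation of at least 40%, so every replicate reaches that level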
MITF act – activators of MITF-driven TRPM1 promoter reporter, primary screen, cell-based, SK-MEL-5, luciferase, single point | SK-MEL-5 TRPM1-promoter luciferase, 24 h; % of positive control, neutral wells = 0 | activation, % at 12.5 µM | 300,000 compounds, 0.75% hits;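 active = mean activation of at least 80% with every replicate also reaching 80%; inconclusive = mean reaches 80% but some replicate falls short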
Wnt act – Wnt/beta-catenin pathway activators, primary screen, cell-based, plate reader, single point | 300,000 compounds, 1.2% hits | Wnt/beta-catenin reporter cell assay, activator | activation, % at 9.35 µM | AID 743398, 2014; in the data active = activation above about 30%, passing the limit was not always enough; inconclusive = no clear call, values can overlap the other calls
CFTR F508del cor – F508del CFTR correction, initial screen, CFBE line, single point | CFBE cells, YFP halide quenching; stimulated with forskolin plus potentiator P3; % fluorescence drop versus neutral controls | activity (quench increase), % at 7.58 µM | 350,000 compounds, 0.36% hits | AID 720511, 2013;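 active = mean added fluorescence quench of at least 8% versus neutral control, with both replicates also reaching 8%; inconclusive = only one of the mean or replicate conditions met; inactive = mean below 8% and not both replicates reaching 8%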;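 also: cells transiently co-express mutant CFTR-F508del with the halide-sensitive YFP; corrector assay measuring rescue of mutant channel to the surface after 24 h compound exposure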
Each line names hits and unclear results; the compound was inactive in the other large screens; [ ] = dose if it differs, or a comment. This is a sample that favours compounds with a hit; in the whole collection about 2.7% have one here.

CC(=O)N1[C@@H]2c3ccc(-c4ccccc4F)c(=O)n3C[C@H]1[C@H](CO)[C@H]2C(=O)N1CCOCC1	none (no result: HIV Env fusion, MITF act, Wnt act)
C[C@@H]1CN([C@@H](C)CO)C(=O)c2cccc(NC(=O)C3CCCCC3)c2O[C@H]1CN(C)C(=O)Nc1ccc(F)cc1	none (no result: HIV Env fusion, MITF act, Wnt act)
CC(C)C#Cc1ccc2c(c1)O[C@@H](CN(C)C(=O)Cc1ccccn1)[C@@H](C)CN([C@H](C)CO)S2(=O)=O	none (no result: MITF act, Wnt act)
Nc1nc(SCc2nc3scc(-c4ccccc4)c3c(=O)[nH]2)n[nH]1	INS-1E GSIS act 55.3 (no result: HIV Env fusion)
CCCNC(=O)Nc1ccc2c(c1)C(=O)N(C)C[C@H](OC)[C@@H](C)CN(C(=O)c1ccccc1F)[C@H](C)CO2	none (no result: MITF act, Wnt act)
Cc1cc(NC(=O)c2ccc(Br)o2)ccc1NC(=O)c1ccco1	none
O=C(C1CCN(S(=O)(=O)c2ccccc2)CC1)N1CCN(c2ccccc2)CC1	HIV Env fusion 61
C[C@H](CO)N1C[C@H](C)[C@H](CN(C)C(=O)Cc2cccnc2)Oc2ncc(C#CCc3ccccc3)cc2C1=O	none (no result: MITF act, Wnt act)
O=C(CSc1ncccn1)N1CCN(S(=O)(=O)c2ccccc2)CC1	INS-1E GSIS act 51
C[C@H]1C=C(C(=O)NCc2ccccc2)O[C@@H](OCc2ccc(CO)cc2)C1	Wnt act 48
CCC(c1nnnn1Cc1ccco1)N(CCc1ccccc1)Cc1cc2cc(C)ccc2[nH]c1=O (stereo not drawn)	none (no result: HIV Env fusion, INS-1E GSIS act, Wnt act, CFTR F508del cor)
Cc1ccc2nc(-c3ccc(NS(=O)(=O)c4ccc(F)c(F)c4)cc3)sc2c1	Wnt act 37.5 (no result: CFTR F508del cor)
COc1ccc2nc3n(c(=O)c2c1)-c1cc2ccccc2cc1C(=O)NC3Cc1ccc(O)cc1 (stereo not drawn)	none (no result: MITF act)
Cc1cccc(-n2c(C)c(C)c3c(N)ncnc32)c1	INS-1E GSIS act 49
CC(C)CN1CCN(C(=O)COC(=O)c2ccc(S(C)(=O)=O)c([N+](=O)[O-])c2)CC1	INS-1E GSIS act 138.3 (no result: MITF act)
CC(=O)CSc1nc2c(c(=O)[nH]c(=O)n2C)n1Cc1ccccc1Cl	INS-1E GSIS act 59.3 (no result: MITF act)
COc1ccc(/C=C/C(=O)Oc2ccc(/C=N/NC(=O)c3ccccc3)cc2)cc1OC	INS-1E GSIS act 128.9 (no result: HIV Env fusion, Wnt act, CFTR F508del cor)
COc1cc(/C=C2\SC(=Nc3ccc(Cl)c(C(=O)O)c3)NC2=O)c(Br)c(Br)c1O	CFTR F508del cor 29.0
CCOc1ccc2nc3sc(C(=O)N4CCN(C)CC4)c(N)c3cc2c1	none (no result: INS-1E GSIS act, CFTR F508del cor)
C[C@@H]1CN([C@H](C)CO)C(=O)c2cccc(NC(=O)C3CCCCC3)c2O[C@@H]1CN(C)S(=O)(=O)c1ccccc1	none (no result: HIV Env fusion, MITF act, Wnt act)
C=C1C(=O)[C@]23C[C@H]1CC[C@H]2[C@]1(C)[C@@H](OC(C)=O)CC[C@@](C)(C(=O)OC)[C@H]1C[C@@H]3OC(C)=O	none (no result: MITF act)
CC(=O)N(C)C[C@@H]1Oc2ncc(C#Cc3ccc(F)cc3)cc2C(=O)N([C@@H](C)CO)C[C@@H]1C	none (no result: MITF act, Wnt act)
CNC[C@@H]1Oc2ccc(NC(C)=O)cc2CC(=O)N(C)C[C@H]1C	none (no result: HIV Env fusion, MITF act, Wnt act, CFTR F508del cor)
CCN(C(=O)COC(=O)c1cccc2ccccc12)c1c(N)n(Cc2ccccc2)c(=O)[nH]c1=O	CFTR F508del cor 18 (no result: HIV Env fusion)
C[C@H]1CN([C@@H](C)CO)S(=O)(=O)c2ccc(/C=C/c3ccccc3)cc2O[C@H]1CN(C)C(=O)C1CC1	none (no result: MITF act, Wnt act)
COc1c(C(=O)NNC(=O)c2ccccc2Cl)csc1Br	Wnt act 41 (no result: MITF act)
Oc1ccc(CN2CCc3ccccc3C2)c2cccnc12	HIV Env fusion 61.5 (no result: INS-1E GSIS act, Wnt act, CFTR F508del cor)
CCC(C)NC(=O)CCn1ccc2cc(S(=O)(=O)N3CCCC3)ccc21 (stereo not drawn)	none
CCN(CC)CCOC(=O)/C=C/c1ccccc1	none (no result: INS-1E GSIS act)
Oc1c(C(Nc2cccc(C(F)(F)F)c2)c2ccncc2)ccc2cccnc12 (stereo not drawn)	Wnt act 53
CN(C)C(=O)c1cccc(-c2ccc([C@H]3[C@@H](C#N)N(C(=O)C4CCCC4)[C@H]3CO)cc2)c1	none (no result: HIV Env fusion, MITF act, Wnt act)
CCOc1cc(C2C3=C(CC(C)(C)CC3=O)Nc3n[nH]c(C)c32)ccc1O (stereo not drawn)	INS-1E GSIS act 43
CCCC(=O)Nc1ccc2c(c1)C(=O)N(C)[C@@H]1CC[C@@H](CC(=O)N3CCc4ccccc4C3)O[C@@H]1CO2	none (no result: MITF act, Wnt act)
Cc1sc2ncnc(N3CCN(S(=O)(=O)c4ccc(C(C)(C)C)cc4)CC3)c2c1C	none
Cc1cc(N2CCCC2)ccc1/C=C1\NC(=S)N(C)C1=O	Wnt act 54 (no result: CFTR F508del cor)
COC(=O)[C@]1(C)N[C@H](CN(C)C(=O)Nc2ccc(Cl)cc2)[C@@H]2C(=O)N(Cc3ccccc3)C(=O)[C@@H]21	HIV Env fusion 79.3
C[C@H](CO)N1C[C@H](C)[C@@H](CN(C)C(=O)CC2CC2)Oc2cc(C#CC(C)(C)O)ccc2S1(=O)=O	INS-1E GSIS act 44 (no result: MITF act, Wnt act)
CCCC(=O)Nc1nc2ccc(C(=O)OCC)cc2s1	MITF act 92 (no result: INS-1E GSIS act)
CN(CC(=O)Nc1ccccc1Cl)C(=O)c1cc2c(s1)CCCCC2	none
CC[C@@]1(O)C(=O)OCc2c1cc1n(c2=O)Cc2cc3c(N)cccc3nc2-1	HIV Env fusion 67.7 (no result: INS-1E GSIS act)
CCCOc1ncnc2c1[nH]c1ccccc12	none (no result: INS-1E GSIS act, MITF act, CFTR F508del cor)
Cc1ccnc(NS(=O)(=O)c2ccc(NC(=O)Cc3ccccc3)cc2)n1	none (no result: HIV Env fusion, CFTR F508del cor)
N/C(=N\OC(=O)c1ccco1)c1cccnc1	Wnt act 37.7
C[C@H]1CN([C@@H](C)CO)C(=O)c2cc(NC(=O)C3CCCCC3)ccc2O[C@@H]1CN(C)Cc1ccncc1	HIV Env fusion 55.1[16.7 µM] (no result: MITF act, Wnt act)
Nc1ccccc1-n1cccc1	Wnt act 62 (no result: MITF act)
CCOc1ccc2nc(NC(=O)c3ccco3)sc2c1	none
CCN(C(=O)CSc1ncnc2sc(C)c(C)c12)C1CCS(=O)(=O)C1 (stereo not drawn)	none
C[C@@H]1CN([C@@H](C)CO)C(=O)c2cccc(NS(=O)(=O)c3cccs3)c2O[C@@H]1CN(C)Cc1ccc(C(F)(F)F)cc1	HIV Env fusion 67.6[16.7 µM] (no result: MITF act, Wnt act)
COc1cccc(OCCn2cc(C(=O)c3ccco3)c3ccccc32)c1	HIV Env fusion 66 (no result: INS-1E GSIS act, CFTR F508del cor)
CC(C)COc1ccc(-c2nn(-c3ccccc3)cc2C(=O)Nc2nccs2)cc1	HIV Env fusion 71.7 (no result: INS-1E GSIS act, MITF act, CFTR F508del cor)
Cc1ccc(C(=O)N/N=C/c2cc(Br)ccc2O)cn1	CFTR F508del cor 12 (no result: MITF act)
CCOC(=O)c1ccc2[nH]c3c(c2c1)CCCCC3=O	none (no result: HIV Env fusion)
CC(C)(C)C(=O)OCc1nc(-c2ccc(F)cc2)cs1	MITF act 110
c1csc(C(c2nnnn2C2CCCCC2)N2CCCC3(CCCCC3)C2)c1 (stereo not drawn)	HIV Env fusion 115 (no result: CFTR F508del cor)
Cc1ccc2[nH]c3c(c2c1)CC/C(=C/c1ccccc1)C3=O	none (no result: INS-1E GSIS act, MITF act, CFTR F508del cor)
COc1ccc(NC(=O)Nc2ccc3c(c2)C(=O)N([C@@H](C)CO)C[C@H](C)[C@H](CN(C)C(=O)NC2CCCCC2)OCCCC[C@H](C)O3)cc1	none (no result: MITF act, Wnt act)
